We go through 25 compounds from PubChem BioAssay (NCATS).

The structures appear in SMILES notation. Results filed as inconclusive are left out. Active and inactive are the calls of the source. Unless noted, the call rests on the fitted dose curve; in most records, active means well fitted curve in the direction sought with a large enough effect; inconclusive means small, poorly fitted or top-dose-only effect, or another doubt; inactive means no such curve, though single readings can be large; an effect the other way counts as inactive or inconclusive.

For test [1], the target named is Atrial natriuretic peptide receptor 1 (Homo sapiens) (UniProt P16066). As to the kind of experiment: Natriuretic polypeptide receptor (hNpr1) antagonism - Pilot screen (AID 1347049; calls by dose curve;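 further: agonist-evoked cGMP luminescence read 20 min after hNppA addition; series mostly up to about 58 µM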). In a few lines: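 HEK293 cells co-expressing hNpr1 and the GloSensor pGS-40F cGMP luciferase sensor were preloaded with 2% GloSensor reagent for 2 h. Compounds were added for 30 min at room temperature, then cells were stimulated with 0.1 nM hNppA for 20 min before luminescence readout.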

Test [2] addresses Atrial natriuretic peptide receptor 2 (Homo sapiens) (UniProt P20594). Kind of test: Natriuretic polypeptide receptor (hNpr2) antagonism - Pilot subtype selectivity assay (AID 1347050; calls by dose curve; further: potency means the concentration at half of the fitted maximal effect). In a few lines: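 cGMP-sensor HEK293/hNpr2 cells; 2% GloSensor reagent 2 h RT; compounds 30 min; baseline luminescence read; 1 nM hNppC agonist 20 min RT; final luminescence read by CCD camera. Antagonism = reduced post-agonist signal.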

Test [3] in a line: NS1 protein of Zika virus - qHTS assay to identify small molecule inhibitors in human HEK 293 cells (AID 1347053). Further: series mostly up to about 46 µM; nearly all actives have a fitted effect of over 55% in size. In a few lines:
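Inhibition of NS1 expression was scored in HEK 293 cells given compound 1 h ahead of MR766 virus (MOI = 0.5). Following 24 h at 37 C, two anti-NS1 antibodies generated a TR-FRET signal, scaled between uninfected and infected controls.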
In general terms: qHTS replaces the single test concentration by a dilution series.

The target in test [4] is T1, Tyrosine-protein phosphatase non-receptor type substrate 1 (Homo sapiens) + Leukocyte surface antigen CD47 (Homo sapiens) (UniProt P78324+Q08722). Kind of test: CD47-SIRPalpha protein protein interaction - LANCE assay qHTS validation (AID 1347057; active means well fitted curve in the direction sought with a large enough effect in the signal ratio, with a control signal flat, not every such curve was filed as active; the % refers to the signal ratio; further: series mostly up to about 38 µM). In a few lines:
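First, His-tagged CD47 and Eu-labelled anti-His antibody met the compound for 30 min; next, site-specifically biotinylated SIRPalpha was added for 30 min; finally streptavidin-APC was added before reading the TR-FRET ratio.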

For test [5], the target named is T1, Tyrosine-protein phosphatase non-receptor type substrate 1 (Homo sapiens) + Leukocyte surface antigen CD47 (Homo sapiens). Kind of test: CD47-SIRPalpha protein protein interaction - HTRF assay qHTS validation (AID 1347058; active means well fitted curve in the direction sought with a large enough effect in the signal ratio, not every such curve was filed as active; the % refers to the signal ratio; further: series mostly up to about 38 µM). In a few lines:
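TR-FRET read (Ch1/Ch2 ratio) of soluble extracellular CD47 and Avi-biotinylated SIRPalpha domains in PBS pH 7.4 with 0.05% IGEPAL; 7-point compound titration. Sequential 30 min room-temperature steps; non-biotinylated SIRPalpha as control inhibitor.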
(Time-resolved FRET reads energy transfer from a long-lived donor to a nearby acceptor.)

The target is the same in test [6]. As to the kind of experiment: CD47-SIRPalpha protein protein interaction - Alpha assay qHTS validation (AID 1347059).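 Further: bead proximity luminescence from CD47 binding SIRPalpha after compound preincubation with SIRPalpha.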 In a few lines:
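Soluble extracellular domains: Avi-tag biotinylated SIRPalpha (25 nM) preincubated 30 min RT with compound, then 6His-CD47 (12.5 nM) 30 min; Ni-NTA acceptor and streptavidin donor beads (10 ug/mL) 30 min, AlphaScreen read. PBS pH 7.4, 0.05% IGEPAL.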

The target of test [7] is Parathyroid hormone/parathyroid hormone-related peptide receptor (Homo sapiens) (UniProt Q03431). Kind of test: qHTS for PTHR1 Agonists: Optimization Screen against the NCGC LOPAC library (AID 1347079).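 Further: GloSensor cAMP luminescence in HEK-293 GP2 cells expressing human PTHR1 with IBMX.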 In a few lines: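 Agonist readout: GloSensor cAMP luminescence, read after 15 min at room temperature. HEK-293-derived GP2 line carries PTHR1; compounds tested as a titration for 1 hr at 37C in presence of IBMX. M-PTH (1-15) served as control.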

Test [8] in a line: qHTS of pediatric cancer cell lines to identify multiple opportunities for drug repurposing: Primary screen for TC32 cells (AID 1347089). Further: nearly all actives have a fitted effect of over 60% in size. In a few lines:
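A viability screen of TC32 cells was run over 48 h, with primary MIPE doses spanning 0.78 nM–46 µM and NPC doses 0.59 nM–46 µM. ATP luminescence (CellTiter-Glo) served as the read-out.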

Test [9] can be described thus: qHTS of pediatric cancer cell lines to identify multiple opportunities for drug repurposing: Primary screen for DAOY cells (AID 1347090). Further: series mostly up to about 46 µM; nearly all actives have a fitted effect of over 55% in size. In a few lines: (§1)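 Eight- or eleven-point concentration series, 48 h treatment at 37 degrees C in growth media; readout CellTiter-Glo luminescence. Potency and efficacy were taken from the concentration-response curves.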
The nature of test [10]: qHTS of pediatric cancer cell lines to identify multiple opportunities for drug repurposing: Primary screen for SJ-GBM2 cells (AID 1347091). Further: potency means the concentration at half of the fitted maximal effect. In a few lines:
as §1

Chain of Parathyroid hormone/parathyroid hormone-related peptide receptor (Homo sapiens) (Q03431 whole entry, looked up): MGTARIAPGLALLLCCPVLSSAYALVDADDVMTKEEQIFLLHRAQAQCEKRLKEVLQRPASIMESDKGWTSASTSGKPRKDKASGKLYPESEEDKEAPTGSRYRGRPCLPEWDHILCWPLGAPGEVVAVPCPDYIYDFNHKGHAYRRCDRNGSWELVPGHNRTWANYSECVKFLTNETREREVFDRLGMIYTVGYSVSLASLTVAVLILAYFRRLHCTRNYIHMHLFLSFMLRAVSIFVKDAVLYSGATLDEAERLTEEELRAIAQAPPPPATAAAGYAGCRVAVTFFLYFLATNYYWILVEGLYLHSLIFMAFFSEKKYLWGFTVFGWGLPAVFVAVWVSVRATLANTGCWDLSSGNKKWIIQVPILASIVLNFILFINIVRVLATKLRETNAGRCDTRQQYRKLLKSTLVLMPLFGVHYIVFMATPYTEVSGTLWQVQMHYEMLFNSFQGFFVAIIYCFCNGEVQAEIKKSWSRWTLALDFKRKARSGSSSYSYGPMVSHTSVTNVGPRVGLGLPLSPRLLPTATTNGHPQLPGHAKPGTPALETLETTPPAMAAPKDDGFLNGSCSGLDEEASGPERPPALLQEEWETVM
T1 sequence (P78324 whole entry, looked up): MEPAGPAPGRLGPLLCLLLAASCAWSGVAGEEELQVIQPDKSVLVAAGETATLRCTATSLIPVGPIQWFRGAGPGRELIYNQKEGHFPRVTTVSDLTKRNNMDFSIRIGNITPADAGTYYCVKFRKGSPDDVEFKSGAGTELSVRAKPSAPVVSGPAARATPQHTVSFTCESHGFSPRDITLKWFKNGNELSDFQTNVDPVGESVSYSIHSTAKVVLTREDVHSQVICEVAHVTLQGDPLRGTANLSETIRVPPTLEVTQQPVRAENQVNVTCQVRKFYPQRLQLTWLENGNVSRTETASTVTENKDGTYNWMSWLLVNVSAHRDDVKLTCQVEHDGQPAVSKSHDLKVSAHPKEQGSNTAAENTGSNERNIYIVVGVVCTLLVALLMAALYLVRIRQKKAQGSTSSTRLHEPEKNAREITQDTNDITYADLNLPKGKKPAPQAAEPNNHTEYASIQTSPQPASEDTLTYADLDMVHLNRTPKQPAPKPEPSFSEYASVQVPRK
T1 sequence (Q08722 whole entry, looked up): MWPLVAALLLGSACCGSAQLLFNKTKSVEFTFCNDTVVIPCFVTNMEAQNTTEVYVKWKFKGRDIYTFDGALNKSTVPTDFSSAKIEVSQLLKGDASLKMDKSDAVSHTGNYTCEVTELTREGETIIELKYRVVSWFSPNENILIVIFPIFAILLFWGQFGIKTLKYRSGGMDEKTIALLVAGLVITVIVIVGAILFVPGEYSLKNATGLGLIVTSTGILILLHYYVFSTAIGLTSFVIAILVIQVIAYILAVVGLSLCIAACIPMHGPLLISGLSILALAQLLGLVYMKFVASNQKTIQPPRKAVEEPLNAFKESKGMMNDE
Chain of Atrial natriuretic peptide receptor 2 (Homo sapiens) (P20594 whole entry, looked up): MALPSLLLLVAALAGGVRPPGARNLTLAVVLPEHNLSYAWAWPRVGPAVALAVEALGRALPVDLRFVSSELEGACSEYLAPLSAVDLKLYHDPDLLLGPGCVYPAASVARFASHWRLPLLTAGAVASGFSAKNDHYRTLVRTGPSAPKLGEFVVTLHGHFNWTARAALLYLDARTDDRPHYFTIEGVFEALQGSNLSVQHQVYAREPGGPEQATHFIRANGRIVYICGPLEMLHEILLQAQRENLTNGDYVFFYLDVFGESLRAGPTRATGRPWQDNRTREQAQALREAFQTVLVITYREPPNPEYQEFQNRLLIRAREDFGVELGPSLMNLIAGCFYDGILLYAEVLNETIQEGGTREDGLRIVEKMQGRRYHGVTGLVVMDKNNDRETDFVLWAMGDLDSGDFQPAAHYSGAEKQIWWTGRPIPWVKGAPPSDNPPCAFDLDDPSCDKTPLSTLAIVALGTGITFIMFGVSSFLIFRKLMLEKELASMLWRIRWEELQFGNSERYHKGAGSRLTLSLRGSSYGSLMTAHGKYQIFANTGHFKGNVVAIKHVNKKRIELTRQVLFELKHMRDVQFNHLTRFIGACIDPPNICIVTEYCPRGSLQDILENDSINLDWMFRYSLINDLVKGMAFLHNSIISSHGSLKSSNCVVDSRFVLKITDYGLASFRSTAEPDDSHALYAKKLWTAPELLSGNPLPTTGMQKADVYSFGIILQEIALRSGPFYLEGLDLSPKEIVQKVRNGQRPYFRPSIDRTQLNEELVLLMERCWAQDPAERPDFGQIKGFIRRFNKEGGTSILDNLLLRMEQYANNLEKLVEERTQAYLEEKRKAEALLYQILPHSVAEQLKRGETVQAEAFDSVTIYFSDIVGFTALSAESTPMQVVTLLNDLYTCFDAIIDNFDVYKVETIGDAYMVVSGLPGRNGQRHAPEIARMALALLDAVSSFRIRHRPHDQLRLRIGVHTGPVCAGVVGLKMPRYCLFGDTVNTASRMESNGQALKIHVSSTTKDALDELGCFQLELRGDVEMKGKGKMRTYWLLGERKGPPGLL
Chain of Atrial natriuretic peptide receptor 1 (Homo sapiens) (P16066 whole entry, looked up): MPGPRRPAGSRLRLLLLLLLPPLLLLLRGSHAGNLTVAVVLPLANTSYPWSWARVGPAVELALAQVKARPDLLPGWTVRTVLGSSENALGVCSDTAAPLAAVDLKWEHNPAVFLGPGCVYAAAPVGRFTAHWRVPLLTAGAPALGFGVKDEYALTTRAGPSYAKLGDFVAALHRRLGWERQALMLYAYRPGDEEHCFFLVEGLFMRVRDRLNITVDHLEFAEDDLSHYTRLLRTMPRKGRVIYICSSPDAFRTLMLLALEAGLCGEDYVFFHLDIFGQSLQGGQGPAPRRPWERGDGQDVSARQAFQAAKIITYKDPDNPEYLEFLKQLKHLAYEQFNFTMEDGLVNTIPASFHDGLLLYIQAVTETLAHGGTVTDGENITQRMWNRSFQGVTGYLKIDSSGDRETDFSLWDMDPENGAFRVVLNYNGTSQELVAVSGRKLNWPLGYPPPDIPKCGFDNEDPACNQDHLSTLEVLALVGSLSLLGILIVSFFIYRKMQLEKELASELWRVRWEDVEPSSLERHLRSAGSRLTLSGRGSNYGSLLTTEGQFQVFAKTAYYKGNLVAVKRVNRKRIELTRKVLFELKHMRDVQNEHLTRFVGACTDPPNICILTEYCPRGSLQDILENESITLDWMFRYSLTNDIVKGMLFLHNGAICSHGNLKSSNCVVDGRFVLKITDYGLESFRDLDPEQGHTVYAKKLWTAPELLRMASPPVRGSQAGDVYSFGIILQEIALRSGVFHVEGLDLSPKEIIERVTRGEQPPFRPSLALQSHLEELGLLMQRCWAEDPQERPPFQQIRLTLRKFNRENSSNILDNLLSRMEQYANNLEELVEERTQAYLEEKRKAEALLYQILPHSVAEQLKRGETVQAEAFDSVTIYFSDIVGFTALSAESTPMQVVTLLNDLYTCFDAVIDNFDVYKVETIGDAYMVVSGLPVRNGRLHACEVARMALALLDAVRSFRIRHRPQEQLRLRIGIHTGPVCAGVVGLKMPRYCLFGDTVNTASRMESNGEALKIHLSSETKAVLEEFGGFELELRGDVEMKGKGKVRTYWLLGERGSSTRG

With `CC(C[N+](C)(C)C)OC(N)=O` (stereo not given), the compound was classed as inactive in [1], in test [4], in [5], in test [6] and in test [7]. Moreover, the Potency entry in test [2], in test [3], in [8], in test [9] and in [10] was “inactive” each time.

As to `Clc1cccc(Cl)c1NC1=NCCN1`, the compound was called inactive in test [1], in [4], in test [5] and in test [6]. The Potency result in test [2], in [3], in test [8], in [9] and in test [10] was “inactive” in each case.

Take `CNC[C@H](O)c1cccc(O)c1`: the result in test [1], in [4], in test [5] and in [6] was inactive. The Potency entry in test [2], in test [3], in test [8], in [9] and in test [10] was “inactive” throughout.

With `Cc1ccccc1C(OCCN(C)C)c1ccccc1` (stereo not given), the compound was classed as inactive in test [1], in [4], in [5] and in [6]. Besides, the Potency result in [2], in [3], in [8], in test [9] and in test [10] was “inactive” in each case.

As to `Cc1[nH]c(=O)c(C#N)cc1-c1ccc2nccn2c1`, the compound was classed as inactive in test [1], in test [4], in test [5] and in test [6]. Further, the Potency entry in [2], in [3], in test [8], in test [9] and in test [10] was “inactive” throughout.

`CCOC(=O)C1=C[C@]2(CC)CCCN3CCc4c(n1c1ccccc41)[C@@H]32`: the compound was called inactive in test [1], in test [4], in test [5] and in [6]. For the same compound, the Potency entry in test [2], in test [3], in test [8], in test [9] and in test [10] was “inactive” throughout.

As to `CC(C)(C)NCC(O)c1ccc(O)c(CO)c1` (stereo not given), the call in test [1], in [4], in test [5] and in test [6] was inactive. Besides, the Potency entry in test [2], in [3], in test [8], in test [9] and in test [10] was “inactive” in each case.

Turning to `CC(C)NCC(O)COc1ccc(COCCOC(C)C)cc1` (stereo not given), the outcome in test [1], in test [4], in test [5] and in test [6] was inactive. Also, the Potency entry in test [2], in test [3], in [8], in test [9] and in [10] was “inactive” in each case.

`Oc1ccc(C2CNCCc3c2cc(O)c(O)c3Cl)cc1` (stereo not given): the compound was classed as inactive in [1], in [4], in test [5], in test [6] and in test [7]. Moreover, the Potency entry in test [2], in test [3], in [8], in [9] and in test [10] was “inactive” throughout.

Regarding `Cc1cn[nH]c1`, the outcome in test [1], in test [4], in test [5] and in [6] was inactive. Also, the Potency result in test [2], in test [3], in [8], in [9] and in test [10] was “inactive” in each case.

For `C1COC(NC(C2CC2)C2CC2)=N1`, the compound was called inactive in [1], in test [4], in test [5] and in test [6]. In addition, the Potency result in test [2], in test [3], in test [8], in test [9] and in test [10] was “inactive” in each case.

Turning to `CC(C)C[C@H](NC(=O)[C@@H](O)[C@H](N)Cc1ccccc1)C(=O)O`, the call in [1], in test [4], in test [5] and in test [6] was inactive. In addition, the Potency entry in test [2], in test [3] and in test [8] was “inactive” in each case.

`CCC(C)N(C)C(=O)c1cc2ccccc2c(-c2ccccc2Cl)n1` (stereo not given): the compound was called inactive in [1], in test [4], in test [5] and in test [6]. In addition, the Potency result in [2], in test [3], in [8], in [9] and in test [10] was “inactive” each time.

Regarding `CCCC(CCC)C(=O)O`, the compound was called inactive in [1], in test [4], in test [5], in [6] and in [7]. In addition, the Potency entry in [2], in test [3], in [8], in [9] and in [10] was “inactive” each time.

Take `CCOC(=O)N1CCC(=C2c3ccc(Cl)cc3CCc3cccnc32)CC1`: the compound was classed as inactive in test [1], in test [4], in test [5] and in test [6]. For the same compound, the Potency result in test [2], in [3] and in test [8] was “inactive” throughout. The Potency in test [10] was 23.5 µM (active).

As to `CC(=O)Oc1ccccc1C(=O)O`, the compound was called inactive in [1], in test [4], in [5], in test [6] and in [7]. Also, the Potency entry in [2], in test [3], in test [8] and in [10] was “inactive” throughout.

As for `NCCc1ccc(O)c(O)c1`, the compound was classed as inactive in [1], in test [4], in [5], in [6] and in test [7]. In addition, the Potency result in test [2], in test [3], in test [8] and in test [10] was “inactive” each time.

`O=c1[nH]cnc2[nH]ncc12`: the outcome in [1], in test [4], in test [5] and in test [6] was inactive. For the same compound, the Potency result in test [2], in test [3], in test [8], in test [9] and in test [10] was “inactive” in each case.

Take `O=C(O)COCCN1CCN(C(c2ccccc2)c2ccc(Cl)cc2)CC1` (stereo not given): the call in test [1], in test [4], in test [5] and in [6] was inactive. Further, the Potency in [2] is 13.1 µM (active). Also, the Potency result in test [3], in [8], in [9] and in test [10] was “inactive” throughout.

Consider `N[C@@H]1CONC1=O`, for which the outcome in test [1], in test [4], in test [5] and in [6] was inactive. Besides, the Potency result in test [2], in test [3], in test [8], in [9] and in test [10] was “inactive” each time.

In the case of `NC[C@H](O)c1ccc(O)c(O)c1`, the compound was called inactive in [1], in [4], in test [6] and in test [7]. Moreover, the Potency result in [2], in test [3], in test [8], in [9] and in test [10] was “inactive” throughout.

On to `O=c1n(CCCN2CCN(c3cccc(Cl)c3)CC2)nc2ccccn12`, for which the call in test [1], in test [4], in test [5] and in test [6] was inactive. Further, the Potency entry in test [2], in [3], in test [8], in test [9] and in [10] was “inactive” each time.

For `OC(CCN1CCCCC1)(c1ccccc1)C1CC2C=CC1C2` (stereo not given), the compound was called inactive in [1], in test [4], in test [5] and in test [6]. Moreover, the Potency result in [2], in test [3], in [8], in [9] and in [10] was “inactive” throughout.

On to `CCn1cc(C(=O)O)c(=O)c2cc(F)c(N3CCNC(C)C3)c(F)c21` (stereo not given), for which the result in [1], in [4], in [5] and in test [6] was inactive. Also, the Potency result in test [2], in test [3], in test [8], in [9] and in test [10] was “inactive” in each case.

As for `NC(=O)c1cnccn1`, the outcome in test [1], in test [4], in test [5] and in test [6] was inactive. Further, the Potency entry in test [2], in test [3], in test [8], in test [9] and in test [10] was “inactive” in each case.
